Test results published in PubChem BioAssay (Tox21).
“And” between values parts separate entries of the source, which are not always exact repeats. Identical values can stand only once. Records with an inconclusive call do not appear. Entries that show only a call come without a potency. The source made the active and inactive calls. Unless noted, the call rests on the fitted dose curve; in most records, active means well fitted curve in the direction sought with a large enough effect in the repeat runs; inconclusive means weak or mixed curves; inactive means no such curve, though single readings can be large; an effect the other way counts as inactive or inconclusive.

Columns and labels:
[1] = A CellTox Green Cytotoxicity Assay to monitor cytotoxicity in HepG2 cells - 8 hour (AID 1224890); further: nearly all actives have a fitted effect of over 45% in size
How it was run: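 Real-time, homogeneous cytotoxicity readout: dead-cell DNA staining by CellTox Green in HepG2 monolayers, fluorescence measured at timed intervals up to 40 h of continuous compound exposure.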

[2] = qHTS assay to identify small molecule antagonists of the estrogen receptor alpha (ER-alpha) signaling pathway using the BG1 cell line in the presence of 0.1 nM 17-beta-estradiol - cell viability counter screen (AID 1259241); further: nearly all actives have a fitted effect of over 40% in size; further: potency means the concentration at half of the fitted maximal effect
How it was run: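 Following 5 days in phenol red-free medium with charcoal-stripped serum, VM7Luc4E2 cells received test compounds alongside 0.1 nM 17beta-estradiol (final) at 37C for 22 hr. Live cells were then quantified via protease-substrate fluorescence.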

[3] = target: Androgen receptor (Homo sapiens) (UniProt P10275); test: qHTS assay to identify small molecule antagonists of the androgen receptor (AR) signaling pathway using the MDA cell line in the presence of 0.5 nM R1881 (AID 1259243); further: nearly all actives have a fitted effect of over 50% in size
How it was run: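 Steps: seed MDA-kb2 cells, incubate 5 hr at 37C; pin-transfer compounds in DMSO; add R1881 to 0.5 nM final; incubate 16 hr; add ONE-Glo, wait 30 min at room temperature; read luminescence.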

[4] = target: Estrogen receptor (Homo sapiens) (UniProt P03372); test: qHTS assay to identify small molecule antagonists of the estrogen receptor alpha (ER-alpha) signaling pathway using the BG1 cell line in the presence of 0.1 nM 17-beta-estradiol (AID 1259244); further: nearly all actives have a fitted effect of over 50% in size; further: potency means the concentration at half of the fitted maximal effect
How it was run: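 After 5 days in hormone-depleted medium (charcoal-stripped serum, no phenol red), VM7Luc4E2 cells were seeded, incubated 24 h, then co-treated with compound and 0.1 nM (final) estradiol for 22 h before luminescence detection.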

[5] = qHTS assay to identify small molecule HDAC inhibitors (AID 1259364); further: nearly all actives have a fitted effect of over 45% in size; further: potency means the concentration at half of the fitted maximal effect
How it was run: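 Homogeneous cell-based luminescent assay of endogenous class I/II HDAC activity; HCT-116 cells, 2 h compound exposure, 30 min HDAC-Glo development at RT.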

[6] = qHTS assay to identify small molecule HDAC inhibitors - cell viability counter screen (AID 1259365); further: series mostly up to about 92 µM; nearly all actives have a fitted effect of over 50% in size
How it was run: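 HCT-116 wild-type, overnight attachment; 2hr drug exposure, 37C; CellTiter-Glo luminescent ATP readout after 30min RT.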

[7] = qHTS assay to identify small molecule agonists of the sonic hedgehog signaling (Shh) pathway - cell viability counter screen (AID 1259366); further: nearly all actives have a fitted effect of over 50% in size
How it was run: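 Compounds in DMSO were pin-transferred onto 3T3 Gli1-Luc cells that had settled 4hr; plates then stood 24hr at 37C and 5% CO2. One hour before the end, CellTiter-Fluor was added and fluorescence recorded.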

[8] = qHTS assay to identify small molecule antagonists of the sonic hedgehog signaling (Shh) pathway - cell viability counter screen (AID 1259367); further: nearly all actives have a fitted effect of over 55% in size; further: potency means the concentration at half of the fitted maximal effect
How it was run: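 NIH/3T3-derived Gli1-Luc reporter cells (2,000 per well) rested 4 hr at 37 C, then received DMSO compounds plus conditioned medium. After 23 hr of treatment, CellTiter-Fluor was added for 1 hr at 37C and fluorescence read.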

[9] = qHTS assay to identify small molecule agonists of the sonic hedgehog signaling (Shh) pathway (AID 1259368; calls by dose curve;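 further: NIH/3T3-derived 3T3Gli1-Luc cells carrying a stable Gli1-driven firefly luciferase reporter; series mostly up to about 92 µM; nearly all actives have a fitted effect of over 15% in size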)
How it was run: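 Steps: seed 3T3 Gli1-Luc cells, incubate 4 hr at 37 C, pin-transfer compounds in DMSO alongside a positive control, incubate 24 hr, add luciferase detection reagent, wait 30 min at room temperature, read luminescence.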

[10] = target: Estrogen receptor beta (Homo sapiens) (UniProt Q92731); test: qHTS assay to identify small molecule agonists of the estrogen receptor beta (ER-beta) signaling pathway (AID 1259377; active means well fitted activation curve with a large enough effect in the signal ratio in the repeat runs, not every such curve was filed as active; the % refers to the signal ratio)
How it was run: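 qHTS in ER-beta-UAS-bla HEK293T cells: 6 hr settling, then 16 hr compound at 37C, then LiveBLAzer substrate 2 h at RT before fluorescence reading.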

[11] = target: Estrogen receptor beta (Homo sapiens) (UniProt Q92731); test: qHTS assay to identify small molecule antagonists of the estrogen receptor beta (ER-beta) signaling pathway (AID 1259378; active means well fitted inhibition curve with a large enough effect in the signal ratio in the repeat runs, not every such curve was filed as active; the % refers to the signal ratio)
How it was run: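 ER-beta-UAS-bla HEK293T (GripTite) cells in 2% charcoal-stripped FBS medium were preincubated 6 hr at 37C, dosed with compound, then stimulated with 1 nM E2 (final) for 16 hr; beta-lactamase reporter read by B/G FRET fluorescence after 2 hr substrate loading.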

[12] = qHTS assay to identify small molecule agonists of the androgen receptor (AR) signaling pathway in the presence of an antagonist - cell viability counter screen (AID 1259379); further: nearly all actives have a fitted effect of over 25% in size; further: potency means the concentration at half of the fitted maximal effect
How it was run: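 Fluorescence from CellTiter-Fluor, added after 15 hr and read 1 hr later, gave cell viability. Cells were MDA-kb2 exposed to compounds (15 concentrations) in the presence of 3.0uM nilutamide at 37C, 0% CO2.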

[13] = qHTS assay to identify small molecule agonists of the estrogen receptor beta (ER-beta) signaling pathway - cell viability counter screen (AID 1259380); further: nearly all actives have a fitted effect of over 30% in size
How it was run: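 Same-well viability counter screen. Cells: ER-beta-UAS-bla HEK293T, plated 6 hr before compound, in 2% charcoal-stripped FBS. Compound exposure 16 hr, 37C; viability by CellTiter-Glo luminescence after 30 min at room temperature.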

[14] = target: Androgen receptor (Homo sapiens) (UniProt P10275); test: qHTS assay to identify small molecule agonists of the androgen receptor (AR) signaling pathway in the presence of an antagonist (AID 1259381; calls by dose curve; further: nearly all actives have a fitted effect of over 15% in size)
How it was run: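 Cells are MDA-kb2 (human breast carcinoma, MMTV-luc, AR/GR responsive). Nilutamide is present at 3.0uM final throughout; compounds are added at 15 concentrations and incubated 16hr at 37C before ONE-Glo luminescence detection.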

[15] = qHTS assay to identify small molecule antagonists of the estrogen receptor beta (ER-beta) signaling pathway - cell viability counter screen (AID 1259382); further: series mostly up to about 92 µM; nearly all actives have a fitted effect of over 55% in size
How it was run: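 Following a 6 hr plating period, HEK293T cells carrying a UAS-driven beta-lactamase reporter under ER-beta control received compounds and 1nM E2 (final). After 16 hr at 37C and 2 hr substrate loading, CellTiter-Glo luminescence indicated viability.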

[16] = target: Estrogen receptor (Homo sapiens) (UniProt P03372); test: qHTS assay to identify small molecule agonists of the estrogen receptor alpha (ER-alpha) signaling pathway in the presence of an antagonist (AID 1259383; calls by dose curve; further: top concentration of the series differs between compounds; nearly all actives have a fitted effect of over 15% in size)
How it was run: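 Cells are hormone-deprived for 5 days (charcoal-stripped FBS, no phenol red), plated for 24hr, spiked with 10.0nM ICI-182,780, then dosed at 15 concentrations. After 22hr at 37C, ONE-Glo luminescence reports ERE-luciferase activity.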

[17] = qHTS assay to identify small molecule agonists or antagonists of the thyroid stimulating hormone receptor (TSHR) signaling pathway - wild type cell line counter screen (AID 1259384; calls by dose curve)
How it was run: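 Wild-type HEK293 cells were plated 18 h at 37 C/5% CO2, pin-dosed with compound plus Ro20-1724 medium, held 30 min at room temperature, then given cAMP-d2 and anti-cAMP-cryptate; fluorescence was read after 1 h. Fifteen concentrations, triplicate.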

[18] = qHTS assay to identify small molecule antagonists of the androgen receptor (AR) signaling pathway using the MDA cell line in the presence of 0.5 nM R1881 - cell viability counter screen (AID 1259242); further: nearly all actives have a fitted effect of over 45% in size
How it was run: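 Cytotoxicity toward MDA-kb2 cells is measured by CellTiter-Fluor live-cell protease fluorescence after 16 hr compound exposure at 37C in the presence of 0.5 nM R1881 stimulator.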

[19] = qHTS assay to identify small molecule phospholipidosis (PLD) inducers (AID 1259344; active means well fitted curve in the direction sought with a large enough effect; an effect the other way counts as inactive or inconclusive)
How it was run: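 HepG2 cells on collagen I, attached 4 h at 37 C, were co-treated with compound and LipidTOX Red dye for 24 h at 37 C, then fixed with paraformaldehyde plus Hoechst 33342 and imaged by high-content microscopy for phospholipid accumulation.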

[20] = qHTS assay to identify small molecule antagonists of the sonic hedgehog signaling (Shh) pathway (AID 1259369; calls by dose curve; further: nearly all actives have a fitted effect of over 45% in size; further: potency means the concentration at half of the fitted maximal effect)
How it was run: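 Inhibition of Shh signalling is measured as reduced Gli1-response-element firefly luciferase output in an NIH/3T3-derived stable reporter clone stimulated with conditioned medium for 24hr.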

Chain of Estrogen receptor (Homo sapiens) (P03372 whole entry, looked up): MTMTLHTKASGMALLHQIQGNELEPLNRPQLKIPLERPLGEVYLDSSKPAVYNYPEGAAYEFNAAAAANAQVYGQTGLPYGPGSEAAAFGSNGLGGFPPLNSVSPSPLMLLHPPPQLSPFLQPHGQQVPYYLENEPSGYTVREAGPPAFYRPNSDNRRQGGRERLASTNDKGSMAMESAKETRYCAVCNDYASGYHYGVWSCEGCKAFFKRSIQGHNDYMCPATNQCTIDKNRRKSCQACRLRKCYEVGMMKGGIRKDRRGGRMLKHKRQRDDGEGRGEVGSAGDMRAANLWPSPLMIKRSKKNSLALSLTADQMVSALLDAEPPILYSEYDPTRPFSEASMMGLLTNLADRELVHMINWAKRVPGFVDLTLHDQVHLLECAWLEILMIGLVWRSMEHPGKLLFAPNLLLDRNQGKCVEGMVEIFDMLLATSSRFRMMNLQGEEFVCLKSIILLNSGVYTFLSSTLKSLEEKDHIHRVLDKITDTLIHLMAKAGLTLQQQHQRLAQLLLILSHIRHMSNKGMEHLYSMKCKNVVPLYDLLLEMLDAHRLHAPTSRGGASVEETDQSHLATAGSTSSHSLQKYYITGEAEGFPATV
Chain of Androgen receptor (Homo sapiens) (P10275 whole entry, looked up): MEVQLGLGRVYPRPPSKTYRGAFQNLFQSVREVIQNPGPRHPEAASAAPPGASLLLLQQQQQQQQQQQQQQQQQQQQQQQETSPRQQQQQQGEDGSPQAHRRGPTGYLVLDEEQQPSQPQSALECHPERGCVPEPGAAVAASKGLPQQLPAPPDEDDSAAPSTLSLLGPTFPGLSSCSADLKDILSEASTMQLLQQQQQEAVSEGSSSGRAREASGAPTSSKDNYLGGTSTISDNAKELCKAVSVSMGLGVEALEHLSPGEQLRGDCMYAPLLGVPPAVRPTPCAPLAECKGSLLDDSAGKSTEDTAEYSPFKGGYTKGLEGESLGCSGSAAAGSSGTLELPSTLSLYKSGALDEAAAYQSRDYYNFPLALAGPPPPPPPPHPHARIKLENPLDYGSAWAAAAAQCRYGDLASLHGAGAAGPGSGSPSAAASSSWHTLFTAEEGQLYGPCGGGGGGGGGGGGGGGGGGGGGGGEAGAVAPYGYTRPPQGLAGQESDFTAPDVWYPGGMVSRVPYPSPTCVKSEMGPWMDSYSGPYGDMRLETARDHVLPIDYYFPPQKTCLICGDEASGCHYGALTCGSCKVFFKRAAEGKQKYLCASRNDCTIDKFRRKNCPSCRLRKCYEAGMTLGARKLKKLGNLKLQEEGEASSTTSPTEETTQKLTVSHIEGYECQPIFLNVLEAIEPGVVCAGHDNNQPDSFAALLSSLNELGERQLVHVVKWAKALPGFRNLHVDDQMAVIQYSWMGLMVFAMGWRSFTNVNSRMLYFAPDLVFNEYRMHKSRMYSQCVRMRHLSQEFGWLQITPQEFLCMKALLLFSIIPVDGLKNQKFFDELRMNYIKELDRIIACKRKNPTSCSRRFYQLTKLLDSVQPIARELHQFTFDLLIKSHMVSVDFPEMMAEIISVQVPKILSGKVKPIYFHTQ
Chain of Estrogen receptor beta (Homo sapiens) (Q92731 whole entry, looked up): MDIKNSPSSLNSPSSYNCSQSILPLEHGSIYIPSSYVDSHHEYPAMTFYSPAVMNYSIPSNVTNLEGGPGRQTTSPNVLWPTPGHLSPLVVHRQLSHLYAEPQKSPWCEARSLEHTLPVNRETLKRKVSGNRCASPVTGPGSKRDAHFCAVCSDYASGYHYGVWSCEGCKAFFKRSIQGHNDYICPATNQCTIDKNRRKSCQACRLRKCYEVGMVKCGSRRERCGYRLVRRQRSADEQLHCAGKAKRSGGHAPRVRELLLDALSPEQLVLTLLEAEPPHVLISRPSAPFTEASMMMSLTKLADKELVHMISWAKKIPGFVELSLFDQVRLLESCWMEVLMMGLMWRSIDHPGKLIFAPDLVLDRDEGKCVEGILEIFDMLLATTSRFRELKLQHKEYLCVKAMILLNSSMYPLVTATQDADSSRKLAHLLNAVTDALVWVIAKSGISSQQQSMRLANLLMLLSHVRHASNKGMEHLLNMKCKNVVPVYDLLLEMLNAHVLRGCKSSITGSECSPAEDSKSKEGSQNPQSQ

Compound | Potency [1] | Potency [2] | outcome [3] | Potency [4] | Potency [5] | outcome [6] | Potency [7] | Potency [8] | outcome [9] | Potency [10] | Potency [11] | Potency [12] | Potency [13] | Potency [14] | Potency [15] | Potency [16] | outcome [17] | Potency [18] | outcome [19] | Potency [20]
Cc1ccc(C)c(C)c1 | inactive | inactive | inactive | inactive | inactive | inactive | inactive | inactive | inactive | inactive | inactive | inactive | inactive | inactive | inactive | inactive | inactive |  |  | 
O=c1c(-c2ccc(O)cc2)coc2cc(O)ccc12 | inactive | inactive | inactive | inactive | 5.39 µM (active) and 6.11 µM (active) | inactive | inactive | inactive | inactive |  |  | inactive |  | inactive | inactive |  | inactive |  |  | 
Cc1cc(O)cc(C)c1Cl | inactive | inactive |  |  | inactive | inactive | inactive | inactive | inactive | inactive | inactive | inactive | inactive |  | inactive |  | inactive | inactive | inactive | 3.06 µM (active)
CCOC(=O)C1OC1c1ccccc1 (stereo not drawn) | inactive | inactive |  |  | 49.5 µM (active) | inactive | inactive | inactive | inactive |  |  | inactive |  |  | inactive |  |  | inactive |  | inactive
CC(C)(C)C(=O)C1C(=O)c2ccccc2C1=O | inactive | 54.5 µM (active) |  | 61.1 µM (active) | inactive | inactive | inactive | 60.5 µM (active) | inactive | inactive |  | 60.5 µM (active) | inactive |  | inactive | inactive | inactive | inactive |  | 
Oc1ccc2ccccc2c1 | inactive | inactive |  |  | inactive | inactive | inactive | inactive | inactive |  |  | inactive | inactive | inactive | inactive |  | inactive | inactive |  | 5.58 µM (active) and 9.69 µM (active)
CC1=CC[C@H]2C[C@@H]1C2(C)C | inactive | inactive |  | inactive | inactive | inactive | inactive | inactive | inactive | inactive | inactive | inactive | inactive |  | inactive | inactive | inactive | inactive |  | 
COC(=O)c1ccccc1O | inactive | inactive |  | inactive | inactive | inactive | inactive | inactive | inactive | inactive | inactive | inactive | inactive |  | inactive | inactive | inactive |  | inactive | inactive
CC(C)Cc1ccccc1 | inactive | inactive |  | inactive | inactive | inactive | inactive | inactive | inactive |  |  | inactive | inactive |  | inactive | inactive | inactive | inactive |  | 
